Screening data deposited in PubChem BioAssay by several laboratories.
Rows were chosen to be rich in hits. Some 2.1% of all compounds tested hit in one or more screens of this group.
HIV Env fusion: blocks HIV Env-driven cell-cell fusion; HeLa-JRFL Env/CEM21 cell fusion, luciferase; inhibition, % at 12.3 µM; hit rate 1.1% among 360,000; AID 651610;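 active = mean replicate inhibition score of at least 50 and every replicate individually at or above 50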;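 note: 0% = plate neutral controls and 100% = maraviroc near 300 nM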
aDG glyco up: alpha-DG glycosylation activation; activation, % at 10 µM; hit rate 0.22% among 360,000; Pro5-aDG cells, alpha-DG glycosylation AlphaScreen (IIH6); 0% Pro5, 100% B10-LARGE cell signal; AID 624168;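 active = activation of at least 8% versus controls, or a plate z-score of at least 8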;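 note: Pro5 are CHO cells carrying HIG-tagged alpha-DG that lacks glycosylation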
NR2F2 inh: NR2F2 (human) inhibition, primary screen; P24468; HEK293T NGFI-A luciferase reporter, luminescence; inhibition, % at 8.6 µM; hit rate 0.7% among 370,000;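 active = inhibition above a per-plate cutoff, mean inhibition of test wells between control levels plus 3 SD, cut at about 38% in these data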;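 note: cells cotransfected with COUP-TFII expression vector driving the NGFI-A reporter; 0% = median of COUP-TF2 test wells and 100% = reporter-only cells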
Target sequence (P24468 whole entry, looked up): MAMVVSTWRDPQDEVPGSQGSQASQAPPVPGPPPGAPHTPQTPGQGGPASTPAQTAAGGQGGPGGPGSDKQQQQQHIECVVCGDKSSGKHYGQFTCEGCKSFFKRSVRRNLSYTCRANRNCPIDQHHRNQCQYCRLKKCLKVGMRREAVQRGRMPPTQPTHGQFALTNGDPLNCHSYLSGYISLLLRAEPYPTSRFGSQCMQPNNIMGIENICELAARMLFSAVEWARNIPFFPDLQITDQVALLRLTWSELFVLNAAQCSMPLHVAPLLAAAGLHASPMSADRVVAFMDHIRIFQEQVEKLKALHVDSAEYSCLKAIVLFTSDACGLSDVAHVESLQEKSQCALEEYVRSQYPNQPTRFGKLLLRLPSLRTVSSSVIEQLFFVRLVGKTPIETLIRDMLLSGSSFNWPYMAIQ
GalR3 antag: blocks the human galanin receptor 3 | HEK293 GalR3-CNG cAMP membrane potential fluorescence; galR3 body fused to GalR1 C-terminus | inhibition, % at 3 µM | hit rate 0.44% among 360,000 | AID 651719;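 active = inhibition above the screen-wide average plus 3 SD, cut at about 13% in these data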;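 note: forskolin and galanin both at EC90 stimulate the cells; cAMP rise reported by CNG channel membrane potential dye signal; 0% = forskolin plus galanin with DMSO and 100% = forskolin alone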
Target sequence (O60755 1-299 limits assumed): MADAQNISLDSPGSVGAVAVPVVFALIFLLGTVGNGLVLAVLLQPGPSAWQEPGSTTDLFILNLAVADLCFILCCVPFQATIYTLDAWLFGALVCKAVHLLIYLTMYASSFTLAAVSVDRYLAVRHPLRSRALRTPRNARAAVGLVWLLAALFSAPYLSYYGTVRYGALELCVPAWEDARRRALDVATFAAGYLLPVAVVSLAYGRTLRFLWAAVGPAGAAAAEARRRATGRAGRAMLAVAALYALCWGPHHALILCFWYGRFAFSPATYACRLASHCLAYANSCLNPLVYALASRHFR
Gli-Sufu block: antagonists of Gli-Sufu signaling; Sufu-KO-LIGHT fibroblasts, Gli luciferase reporter luminescence; inhibition, % at 5 µM; AID 588413; hit rate 0.74% among 340,000;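 active = inhibition above about 55%, limit read from the data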;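 note: 0% = DMSO-treated cells and 100% = wells with medium but no cells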
Gli antag conf: confirmation of Gli-SUFU pathway antagonists | shares compounds with Gli-Sufu block | Sufu-KO-LIGHT cells, Gli luciferase reporter, luminescence | inhibition, % at 5 µM | hit rate 40% among 2,500 | AID 602428;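 active = mean inhibition at 5 µM reaching about 45%, limit read from the data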;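 note: plate controls were DMSO-treated cells for no effect and wells lacking cells for full effect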
SufuKO cytotox: cytotoxic in Gli-SUFU antagonist counter-screen. shares compounds with Gli-Sufu block. Sufu-KO-LIGHT cells cytotoxicity, ATP luminescence. cytotoxicity, % at 5 µM. hit rate 32% among 2,500. AID 651994;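 active = mean cytotoxicity at 5 µM above about 25%, limit read from the data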;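 note: cells exposed to compound overnight for roughly 16 to 18 hours; plate controls were DMSO wells with cells for no effect and medium without cells for full effect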
Wnt3a counter: inhibits Wnt3a reporter, counter-screen for Gli-SUFU antagonists; shares compounds with Gli-Sufu block; hit rate 20% among 2,500; inhibition, % at 6.25 µM; Wnt-LIGHT cells, Wnt3a-driven luciferase reporter, luminescence; AID 651995;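 active = mean inhibition above about 25%, limit read from the data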
* = called active by the depositor; [ ] = remark or other dose.

What do the screens show for `CCOC(=O)N1c2ccccc2Sc2ccccc21`?
HIV Env fusion: -7; aDG glyco up: 0; NR2F2 inh: 31; GalR3 antag: -6; Gli-Sufu block: -7

How did CCOC(=O)N1CCN(Cc2nc3c(c(=O)n(C)c(=O)n3C)n2CCCc2ccccc2)CC1 do in these assays?
HIV Env fusion: -79; aDG glyco up: 0; NR2F2 inh: 13; GalR3 antag: -2; Gli-Sufu block: 99*; Gli antag conf: 19; SufuKO cytotox: 1; Wnt3a counter: -34

What do the screens show for `CC(=O)OCc1cc(-c2nc3ccccc3[nH]c2=O)nn1-c1ccc(Cl)cc1`?
HIV Env fusion: -16; aDG glyco up: 1; NR2F2 inh: 14; GalR3 antag: -9; Gli-Sufu block: 52; Gli antag conf: 11; SufuKO cytotox: 2; Wnt3a counter: -28

Results for C[C@@H]1CN([C@H](C)CO)C(=O)c2cc(NS(=O)(=O)c3cn(C)cn3)ccc2O[C@@H]1CN(C)CC1CCCCC1 ?
HIV Env fusion: 10[16.7 µM]

What do the screens show for `CS(=O)(=O)Cc1ccc(C(=O)NCC2(N3CCCCC3)CCCCC2)cc1`?
HIV Env fusion: 9; aDG glyco up: 0; NR2F2 inh: 4; GalR3 antag: -3; Gli-Sufu block: 52; Gli antag conf: 29; SufuKO cytotox: 17; Wnt3a counter: 0

How did COCCN(Cc1cn(C)nc1-c1ccc(Oc2ccccc2)cc1)C(C)C do in these assays?
HIV Env fusion: -80; aDG glyco up: 0; NR2F2 inh: 13; GalR3 antag: -5; Gli-Sufu block: 57*; Gli antag conf: 17; SufuKO cytotox: 15; Wnt3a counter: -61

What do the screens show for `Cc1cccc(C)c1NC(=S)N(CCN1CCCCCC1)Cc1ccco1`?
HIV Env fusion: 18; aDG glyco up: 0; NR2F2 inh: 6; GalR3 antag: -6; Gli-Sufu block: 52; Gli antag conf: 29; SufuKO cytotox: 8; Wnt3a counter: -12

What do the screens show for `CCN1C/C(=C\c2cc(OC)c(OC)c(OC)c2)C2=NN(c3ccccc3)C(c3cc(OC)c(OC)c(OC)c3)C2C1` (stereo not given)?
HIV Env fusion: 20; aDG glyco up: 0; NR2F2 inh: -37; GalR3 antag: -6; Gli-Sufu block: 53; Gli antag conf: 30; SufuKO cytotox: 17; Wnt3a counter: -9

What do the screens show for `COc1ccc(CNC(=O)C[C@@H]2CC[C@@H]3[C@H](COc4ccc(NC(=O)C5CC5)cc4C(=O)N3C)O2)cc1`?
HIV Env fusion: -20[16.7 µM]

What do the screens show for `O=C(COc1ccc([N+](=O)[O-])cc1)NNC(=O)Nc1ccc([N+](=O)[O-])cc1`?
aDG glyco up: 0; NR2F2 inh: -8; GalR3 antag: -4; Gli-Sufu block: 98*; Gli antag conf: -1; SufuKO cytotox: -10; Wnt3a counter: -2

Results for CCc1c(C)nc(Nc2nc(C)c3ccc(OC)cc3n2)[nH]c1=O ?
aDG glyco up: 0; NR2F2 inh: 7; GalR3 antag: -4; Gli-Sufu block: -22

Results for CCN(CC)CCNC(=O)c1ccc(NC(=O)c2cccc(S(=O)(=O)N3CCCCCC3)c2)cc1 ?
aDG glyco up: 0; NR2F2 inh: -16; GalR3 antag: -6; Gli-Sufu block: 51; Gli antag conf: 14; SufuKO cytotox: 19; Wnt3a counter: -22

What do the screens show for `C[C@@H]1CCCCO[C@H](CN(C)Cc2ccc(Cl)c(Cl)c2)[C@@H](C)CN([C@@H](C)CO)C(=O)c2cc(N(C)C)ccc2O1`?
HIV Env fusion: -20[16.7 µM]

Results for C=CCCC1CN(Cc2ccc(OC)cc2)S(=O)(=O)c2c(Oc3ccc(OC)cc3)cccc2O1 (stereo not given) ?
HIV Env fusion: 26; NR2F2 inh: -4; GalR3 antag: -5

Results for Cc1ccc(-c2c[n+](CC(=O)c3ccc(Br)cc3)c3n2CCCCC3)cc1 ?
HIV Env fusion: 35; aDG glyco up: 0; NR2F2 inh: 2; GalR3 antag: 10; Gli-Sufu block: 77*; Gli antag conf: 78*; SufuKO cytotox: 33*; Wnt3a counter: -21

How did Cc1[nH]c2ccccc2c1/C=C/c1nc2ccccc2c(=O)n1-c1cccc([N+](=O)[O-])c1 do in these assays?
HIV Env fusion: 17; aDG glyco up: 0; NR2F2 inh: 12; GalR3 antag: -5; Gli-Sufu block: 50; Gli antag conf: 20; SufuKO cytotox: 8; Wnt3a counter: -8

What do the screens show for `CCNC(=O)C[C@H]1CC[C@H]2[C@H](COc3ccc(NC(=O)c4cccc(C(F)(F)F)c4)cc3C(=O)N2C)O1`?
HIV Env fusion: -8[16.7 µM]

What do the screens show for `COCCNC(=O)C12CC3CC(CC(Cl)(C3)C1)C2`?
HIV Env fusion: 1; aDG glyco up: 0; NR2F2 inh: -22; GalR3 antag: 3; Gli-Sufu block: 52; Gli antag conf: 31; SufuKO cytotox: 0; Wnt3a counter: 6

How did CC(C)(C)C1CCC(OC(=O)C[N+]2(C)CCCCC2)CC1 (stereo not given) do in these assays?
HIV Env fusion: -11; aDG glyco up: 0; NR2F2 inh: 1; GalR3 antag: -7; Gli-Sufu block: 53; Gli antag conf: 33; SufuKO cytotox: 12; Wnt3a counter: 1

Results for CCOCCCNC(=O)c1ccc2c(c1)ncn2-c1ccccc1OC ?
HIV Env fusion: inconclusive; aDG glyco up: 0; NR2F2 inh: 6; GalR3 antag: -3; Gli-Sufu block: 61*; Gli antag conf: 11; SufuKO cytotox: 11; Wnt3a counter: -35

How did Cc1ccc(S(=O)(=O)N(CC(O)CN2CCCCC2)c2ccccc2)cc1 (stereo not given) do in these assays?
HIV Env fusion: -3; aDG glyco up: 0; NR2F2 inh: 0; GalR3 antag: 1; Gli-Sufu block: 58*; Gli antag conf: 32; SufuKO cytotox: 2; Wnt3a counter: -22

Results for COc1ccc(NC(=O)N(C)C[C@H]2OCCCC[C@@H](C)Oc3ccc(NS(=O)(=O)c4cn(C)cn4)cc3C(=O)N([C@H](C)CO)C[C@H]2C)cc1 ?
HIV Env fusion: -17[16.7 µM]

Results for C[C@@H](NC(=O)C[C@@H]1CC[C@H](NC(=O)c2cccnc2)[C@@H](CO)O1)c1ccccc1 ?
HIV Env fusion: -1[16.7 µM]

What do the screens show for `C/C=C/c1cnc2c(c1)C(=O)N([C@@H](C)CO)C[C@H](C)[C@@H](CN(C)Cc1ccncc1)O2`?
HIV Env fusion: -11[16.7 µM]

What do the screens show for `C[C@H](CO)N1C[C@H](C)[C@H](CN(C)C(=O)Cc2cccnc2)Oc2ncc(C3=CCCCC3)cc2C1=O`?
HIV Env fusion: 8[16.7 µM]

Results for COCCSc1nc2c(c(=O)[nH]c(=O)n2C)n1CCCc1ccccc1 ?
HIV Env fusion: 6; aDG glyco up: 0; NR2F2 inh: -32; GalR3 antag: -8; Gli-Sufu block: 52; Gli antag conf: 9; SufuKO cytotox: 3; Wnt3a counter: -32

Results for CCc1cc2cc(C)cc(C)c2nc1Cl ?
HIV Env fusion: -2; aDG glyco up: 0; NR2F2 inh: -4; GalR3 antag: -2; Gli-Sufu block: 1

Results for CCc1cc(=O)oc2cc(C)cc(OCC(=O)N[C@@H](CSCc3ccccc3)C(=O)O)c12 ?
aDG glyco up: 0; NR2F2 inh: -5; GalR3 antag: 2; Gli-Sufu block: 57*; Gli antag conf: 23; SufuKO cytotox: -3; Wnt3a counter: 3
